Test results published in PubChem BioAssay AID651923 (Vanderbilt Specialized Chemistry Center, 2012).
Active and inactive are the calls of the source. No rule for the calls is given here.

Molecular target: Muscarinic acetylcholine receptor M1 (Homo sapiens) (UniProt P11229)
Test: human M1 receptor potentiation, selectivity assay for M5 PAM project, CHO cells (AID 651923)

Muscarinic acetylcholine receptor M1 (Homo sapiens), sequence (P11229 whole entry, looked up): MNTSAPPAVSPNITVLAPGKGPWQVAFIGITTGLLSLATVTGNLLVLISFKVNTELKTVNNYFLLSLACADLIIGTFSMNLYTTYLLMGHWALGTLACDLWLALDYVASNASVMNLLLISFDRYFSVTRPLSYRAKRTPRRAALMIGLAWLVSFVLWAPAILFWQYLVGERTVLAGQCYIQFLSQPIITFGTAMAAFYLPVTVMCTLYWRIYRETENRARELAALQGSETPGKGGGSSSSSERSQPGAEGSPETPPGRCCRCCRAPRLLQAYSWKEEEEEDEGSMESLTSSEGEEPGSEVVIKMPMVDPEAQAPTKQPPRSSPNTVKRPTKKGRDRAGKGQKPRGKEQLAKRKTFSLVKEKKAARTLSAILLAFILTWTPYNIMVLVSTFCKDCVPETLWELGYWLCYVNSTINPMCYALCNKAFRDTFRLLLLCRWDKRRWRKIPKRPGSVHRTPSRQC

O=C1C(=O)N(CCOc2ccccc2)c2ccc(OC(F)(F)F)cc21
outcome: inactive
